Potency data for eight compounds are collected here from PubChem BioAssay (NCATS).

Molecules are shown by their SMILES. Inconclusive results are not listed. Calls of active or inactive are those of the source. Calls follow the shape of the dose curve; as a rule, active = well fitted inhibition curve with a large enough effect; inconclusive = small, poorly fitted or top-dose-only effect; inactive = flat fitted curve, though single readings scatter.

For assay [1], the target named is Luciferin 4-monooxygenase (Photinus pyralis) (UniProt P08659). The assay is described as follows: Biochemical firefly luciferase enzyme assay for NPC (AID 624030).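 Also: purified P. pyralis luciferase at 10 nM with luciferin and ATP substrate; nearly all actives have a fitted effect of over 70% in size.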 Summed up:
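Purified P. pyralis luciferase at 10 nM in 50 mM Tris Acetate (final), luminescence read within 5 minutes of enzyme addition to compounds. Activity normalised to PTC124 versus DMSO; concentration-response curves classed by r2, magnitude and activity.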

Another assay concerns CP266. The assay is described as follows: qHTS profiling for inhibitors of Plasmodium falciparum proliferation (AID 504749). Also: nearly all actives have a fitted effect of over 60% in size. Also: potency is read from the fitted curve at half-maximal effect. The following applies: P. falciparum in erythrocytes, SYBR Green DNA, 72 h; series mostly up to 28.7 µM. A digest of the protocol: (§1)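 P. falciparum-infected erythrocytes (0.3% parasitemia, 2.5% hematocrit) incubated with compound 72 h at 37 C, 5% CO2. Parasite DNA detected by SYBR Green after lysis, overnight at room temperature; normalised to 0.29 uM artemisinin and DMSO.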

A further assay relates to CP268. The description is as above. As to conditions: P. falciparum in erythrocytes, SYBR Green DNA, 72 h; series mostly up to 28.7 µM. Summed up: as §1
For a further assay, the system named is CP269. Described as above. As to conditions: P. falciparum in erythrocytes, SYBR Green DNA, 72 h; series mostly up to 28.7 µM. Summed up: as §1
A further assay relates to CP297. Described as above. The following applies: P. falciparum in erythrocytes, SYBR Green DNA, 72 h; series mostly up to 28.7 µM. A digest of the protocol: as §1
A further assay has as its system CP305. Described as above. As to conditions: P. falciparum in erythrocytes, SYBR Green DNA, 72 h; series mostly up to 28.7 µM. A digest of the protocol:
as §1

For another assay, the system named is CP325. The assay is described as above. The following applies: P. falciparum in erythrocytes, SYBR Green DNA, 72 h; series mostly up to 28.7 µM. A digest of the protocol: as §1
The test system of the next assay is CP329. The description is as above. As to conditions: P. falciparum in erythrocytes, SYBR Green DNA, 72 h; series mostly up to 28.7 µM. A digest of the protocol:
as §1

A further assay concerns CP335. The description is as above. The following applies: P. falciparum in erythrocytes, SYBR Green DNA, 72 h; series mostly up to 28.7 µM. A digest of the protocol:
as §1

For a further assay, the system named is DIV14. The assay is described as above. As to conditions: P. falciparum in erythrocytes, SYBR Green DNA, 72 h; series mostly up to 28.7 µM. A digest of the protocol:
as §1

Another assay deals with ECU. Described as above. The following applies: P. falciparum in erythrocytes, SYBR Green DNA, 72 h; series mostly up to 28.7 µM. Summed up: as §1
Another assay deals with GB4. The description is as above. The following applies: P. falciparum in erythrocytes, SYBR Green DNA, 72 h; series mostly up to 28.7 µM. Summed up: as §1
The next assay relates to JCK. Described as above. As to conditions: P. falciparum in erythrocytes, SYBR Green DNA, 72 h; series mostly up to 28.7 µM. Summed up:
as §1

The test system of another assay is P93_24. Described as above. As to conditions: P. falciparum in erythrocytes, SYBR Green DNA, 72 h; series mostly up to 28.7 µM. Summed up: as §1
Another assay relates to PAD. The description is as above. As to conditions: P. falciparum in erythrocytes, SYBR Green DNA, 72 h; series mostly up to 28.7 µM. Summed up: as §1
Another assay deals with PC15. The assay is described as above. As to conditions: P. falciparum in erythrocytes, SYBR Green DNA, 72 h; series mostly up to 28.7 µM. Summed up:
as §1

The subject of a further assay is PC26. Described as above. The following applies: P. falciparum in erythrocytes, SYBR Green DNA, 72 h; series mostly up to 28.7 µM. Summed up:
as §1

A further assay has as its system PC49. Described as above. The following applies: P. falciparum in erythrocytes, SYBR Green DNA, 72 h; series mostly up to 28.7 µM. A digest of the protocol: as §1
For another assay, the system named is TAB109. Described as above. As to conditions: P. falciparum in erythrocytes, SYBR Green DNA, 72 h; series mostly up to 28.7 µM. A digest of the protocol: as §1
The next assay has as its system TAB113. The assay is described as above. As to conditions: P. falciparum in erythrocytes, SYBR Green DNA, 72 h; series mostly up to 28.7 µM. Summed up: as §1

Luciferin 4-monooxygenase (Photinus pyralis), sequence (P08659 whole entry, looked up): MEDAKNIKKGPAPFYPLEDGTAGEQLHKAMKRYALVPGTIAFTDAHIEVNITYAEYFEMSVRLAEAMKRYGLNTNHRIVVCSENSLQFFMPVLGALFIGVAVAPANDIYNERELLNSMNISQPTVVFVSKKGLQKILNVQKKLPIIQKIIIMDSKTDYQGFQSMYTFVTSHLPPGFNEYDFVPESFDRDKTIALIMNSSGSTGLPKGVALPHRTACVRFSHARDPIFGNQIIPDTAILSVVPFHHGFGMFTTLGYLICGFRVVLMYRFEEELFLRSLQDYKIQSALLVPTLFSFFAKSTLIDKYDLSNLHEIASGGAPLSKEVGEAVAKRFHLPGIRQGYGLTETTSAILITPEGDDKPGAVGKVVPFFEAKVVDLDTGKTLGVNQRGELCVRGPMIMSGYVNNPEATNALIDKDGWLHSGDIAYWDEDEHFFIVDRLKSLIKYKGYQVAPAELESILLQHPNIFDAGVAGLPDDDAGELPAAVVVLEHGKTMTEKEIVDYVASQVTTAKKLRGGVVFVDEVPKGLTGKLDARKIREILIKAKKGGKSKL

For `O=C(O)CC(O)CC(O)/C=C/c1c(C2CC2)nc2ccccc2c1-c1ccc(F)cc1` (stereo not given), the Potency entry (in [1]; in the assay on CP266; with CP268; in the assay with CP269; in the assay with CP297; in the assay on CP305) was “inactive” each time. The Potency result in the assay with CP325, in the assay with CP329, with CP335, in the assay on DIV14, in the assay with ECU and in the assay with GB4 was “inactive” in each case. Further, the Potency result with JCK, in the assay with P93_24, in the assay on PAD, in the assay with PC15, with PC26 and in the assay with PC49 was “inactive” each time. Besides, the Potency entry in the assay with TAB109 and in the assay on TAB113 was “inactive” each time.

`C=C[C@H]1CN2CCC1C[C@H]2[C@H](O)c1ccnc2ccc(OC)cc12` (stereo not given in full): the Potency entry in assay [1] was “inactive”. For the same compound, the Potency is 1.9 µM (active) in the assay with CP266; 1.51 µM (active) with CP268; 1.51 µM (active) in the assay with CP269; 1.69 µM (active) in the assay on CP297; 1.35 µM (active) in the assay on CP305; 1.2 µM (active) in the assay with CP325. Further, the Potency with CP329 was 1.69 µM (active); in the assay with CP335, 0.849 µM (active); in the assay with DIV14, 0.757 µM (active); in the assay with ECU, 0.251 µM (active); with GB4, 0.301 µM (active); in the assay with JCK it was 10 µM (active). The Potency in the assay on P93_24 is 1 µM (active); in the assay on PAD, 0.891 µM (active); in the assay on PC15, 0.447 µM (active); in the assay with PC26, 0.601 µM (active); in the assay with PC49, 1.26 µM (active); in the assay with TAB109, 0.501 µM (active). The Potency in the assay with TAB113 was 0.708 µM (active).

Regarding `Nc1nc(F)nc2c1ncn2[C@@H]1O[C@H](CO)[C@@H](O)[C@H]1O`, the Potency entry (in assay [1]; in the assay with CP266; in the assay with CP268; with CP269; with CP297; in the assay on CP325) was “inactive” throughout. The Potency entry with CP329, in the assay on CP335, with DIV14, in the assay on ECU, in the assay on GB4 and in the assay with JCK was “inactive” in each case. Moreover, the Potency result with P93_24, with PAD, in the assay with PC15, in the assay with PC26, with PC49 and in the assay with TAB109 was “inactive” each time. Further, the Potency result in the assay on TAB113 was “inactive”.

Take `OCCOC[C@H]1O[C@H](OCCO)[C@H](OCCO)[C@@H](OCCO)[C@@H]1OCCO` (tested in a mixture with another compound): the Potency entry (in assay [1]; in the assay with CP266; in the assay on CP268; with CP269; in the assay with CP297; with CP305) was “inactive” each time. Besides, the Potency result in the assay with CP325, in the assay on CP329, in the assay on CP335, in the assay on DIV14, in the assay with ECU and in the assay with GB4 was “inactive” each time. Besides, the Potency entry in the assay with JCK, with P93_24, with PAD, in the assay on PC15, with PC26 and in the assay on PC49 was “inactive” throughout. Also, the Potency entry with TAB109 is “inactive”.

With `CC1(C(=O)O)CCC2(C)CCC3(C)C(=CC(=O)C4C5(C)CCC(O)C(C)(C)C5CCC43C)C2C1` (stereo not given), the Potency result (in assay [1]; in the assay with CP268; in the assay on CP269; in the assay with CP297; in the assay with CP305; with CP325) was “inactive” in each case. Besides, the Potency result with CP329, in the assay with CP335, with DIV14, in the assay with ECU, in the assay on GB4 and in the assay with JCK was “inactive” in each case. Moreover, the Potency result in the assay on P93_24, with PAD, with PC15, with PC26, with PC49 and in the assay with TAB109 was “inactive” in each case. Moreover, in the assay on TAB113, the Potency result was “inactive”.

As for `C[C@H]1[C@@H](OC(=O)CCC(=O)O)OC2OC3(C)CC[C@H]4[C@H](C)CC[C@@H]1[C@@]24OO3` (stereo not given in full), the Potency entry in assay [1] is “inactive”. For the same compound, the Potency with CP266 is 0.0239 µM (active); in the assay with CP268, 0.0054 µM (active); with CP269, 0.0048 µM (active); in the assay on CP297, 0.0048 µM (active); with CP305, 0.006 µM (active); with CP325, 0.006 µM (active). The Potency was 0.0076 µM (active) in the assay on CP329; 0.0048 µM (active) with CP335; 0.0034 µM (active) in the assay on DIV14; 0.0028 µM (active) with ECU; 0.003 µM (active) in the assay with GB4; 0.0022 µM (active) in the assay on P93_24. In addition, the Potency with PAD was 0.0056 µM (active); in the assay with PC15, 0.0045 µM (active); with PC26, 0.0034 µM (active); in the assay on TAB109, 0.0025 µM (active); in the assay with TAB113, 0.002 µM (active).

For `CN1[C@@H]2CC[C@@H]1CC(OC(=O)[C@H](CO)c1ccccc1)C2` (stereo not given in full), the Potency result (in assay [1]; in the assay on CP266; in the assay on CP268; in the assay with CP269; in the assay with CP297; in the assay with CP305) was “inactive” each time. Further, the Potency entry with CP325, with CP329, in the assay with CP335, with DIV14, in the assay on ECU and in the assay on GB4 was “inactive” throughout. Further, the Potency entry with P93_24, with PAD, in the assay with PC26 and with TAB109 was “inactive” in each case. Further, the Potency with JCK was 15.8 µM (active).

For `CC(CCC(=O)O)C1CCC2C3C(=O)C[C@@H]4CC(=O)CC[C@@]4(C)C3CC(=O)[C@]12C` (stereo not given in full), the Potency result (in [1]; with CP266; in the assay on CP268; in the assay with CP269; in the assay with CP297; in the assay on CP305) was “inactive” throughout. The Potency result in the assay on CP325, in the assay with CP329, in the assay with ECU, in the assay on GB4, in the assay with JCK and with P93_24 was “inactive” each time. In addition, the Potency result in the assay with PAD, in the assay with PC15, in the assay on PC26, in the assay on PC49, in the assay on TAB109 and with TAB113 was “inactive” throughout.
